A selection: hits, their analogues and other compounds. The true share with any hit is near 17%.
ATXN2 expr inh: inhibitors of ATXN2 expression. HEK-293 ATXN2-luciferase reporter, luminescence, 24 h. Potency, µM (highest dose often 57 µM), actives largely listed as inhibitors. 360,000 tested, 0.72% active. AID 1745845; note: nearly all actives have a fitted effect of over 55% in size
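ATXN2-luciferase reporter cells (luciferase flanked by upstream and downstream ATXN2 gene portions) were treated 24 h at 37 °C with compounds at up to 57 uM. SteadyGlo luminescence gave expression; GF-AFC fluorescence gave viability.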
DT40 TDP1 CPT: growth inhibition of DT40 Tdp1-/-;hTDP1 cells with camptothecin (screen for TDP1 inhibitors); chicken DT40 Tdp1-/-;hTDP1 cells + 20 nM CPT, ATP luminescence, 48 h; Potency, µM (series often up to 46.2 µM), hits mostly inhibitors; 420,000 tested, 12% active; AID 686979; note: nearly all actives have a fitted effect of over 55% in size
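Chicken DT40 Tdp1-/- cells complemented with human TDP1, 400 cells/well, exposed to compounds plus 20 nM camptothecin for at least 48 h at 37 C; viability read as ATP content by CellTiter-Glo luminescence.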
HepG2 tox: counter-screen for TGF-b inhibitors: cytotoxicity in HepG2 cells; HepG2 CAGA-GFP viability, ATP luminescence, 18 h; 410,000 tested, 0.76% active; Potency, µM (top dose mostly 46.1 µM), usual class: cytotoxic
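HepG2 CAGA-GFP cells (1000/well, DMEM with 1% FBS) received compound, then TGF-beta at 500 pg/mL final, and were incubated 18 hours at 37 degrees C. Viability was read by CellTiter-Glo luminescence. Media-only wells were set as complete cell-killing and DMSO as no toxicity.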
TGFb SMAD3 inh: blocks TGF-b signaling | HepG2 CAGA-GFP TGF-b/SMAD3 reporter, GFP fluorescence, 18 h; TGF-beta stimulated, 500 pg/mL final | Potency, µM (top dose mostly 46.1 µM), actives largely listed as inhibitors | 410,000 tested, 1.2% active; note: nearly all actives have a fitted effect of over 65% in size
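HEPG2 CAGA-GFP, 1000 cells/well; 2 h settle, 37 C; cpd via pin tool; TGF-b 500 pg/mL final; 18 h, 37 C; GFP imaging ex488/em500-530; %Activity normalised to -TGF-b and +DMSO controls; CRC fit, curve class.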
DT40 TDP1 no CPT: qHTS for Inhibitors of human tyrosyl-DNA phosphodiesterase 1 (TDP1): qHTS in cells in absence of CPT; DT40 Tdp1-/- hTDP1 cells, no CPT, ATP luminescence, 48 h; Potency, µM (top dose mostly 46.2 µM), actives largely listed as inhibitors; 420,000 tested, 15% active; AID 686978, 2013; note: nearly all actives have a fitted effect of over 55% in size
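Readout: luminescence from CellTiter-Glo after 30 min in the dark at RT. Cells: DT40 Tdp1-/- with stable hTDP1, 400/well. Exposure: compounds alone, ≥48 hr, 37 °C.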
S2 tox: viability counter-screen for ATXN expression inhibitors; S2 cells (HEK-293 line with an ATXN2-luciferase reporter) viability, CellTiter-Fluor protease fluorescence, 24 h; Potency, µM (titrated, usually from 56.7 µM), usual class: cytotoxic; 400,000 tested, 0.49% active; AID 651635; note: nearly all actives have a fitted effect of over 40% in size
Of the large screens only hits and unclear results are named; the others gave an inactive call. Calls come from the whole dose curve; as a rule, active = well fitted curve in the direction sought with a large enough effect; inconclusive = small, poorly fitted or top-dose-only effect, or another doubt; inactive = no such curve, though single readings can be large; an effect the other way counts as inactive or inconclusive.

CCCNC(=O)c1ccc(N2CCC3(CC2)CC(c2cccc(Br)c2)=NO3)c(N)c1	DT40 TDP1 CPT inconclusive, DT40 TDP1 no CPT inconclusive, S2 tox inconclusive
COc1ccc(OC)c(/C=N/NC(=O)CNC(=O)c2ccc(S(=O)(=O)N3CCOCC3)cc2)c1	none (no result: S2 tox)
CCN1CCN(CCCNC(=O)c2cnn(-c3ccc(OC)cc3)c2C2CCN(C(=O)OC(C)(C)C)CC2)CC1	none (no result: ATXN2 expr inh, S2 tox)
Cc1ccccc1Nc1c(-c2cccnc2)nc2ccc(Br)cn12	DT40 TDP1 CPT 15µM, TGFb SMAD3 inh inconclusive, DT40 TDP1 no CPT inconclusive (no result: ATXN2 expr inh)
CCc1c(C2CC2)ncn1Cc1cccc(-c2ccccc2)c1	DT40 TDP1 CPT 1.8µM, DT40 TDP1 no CPT 1.8µM (no result: ATXN2 expr inh, HepG2 tox, TGFb SMAD3 inh, S2 tox)
CCC1(c2ccccc2)NC(=O)N(CC(=O)NCc2ccccc2OC)C1=O (stereo not given)	none
CN1CC=C2C(C#N)=C(N)C(C#N)(C#N)C(c3ccsc3)C2C1 (stereo not given)	DT40 TDP1 CPT inconclusive, DT40 TDP1 no CPT inconclusive
CC(/C=N\Nc1nnc2c(n1)[nH]c1c(C)cccc12)=C\c1ccco1	DT40 TDP1 CPT 9.2µM, DT40 TDP1 no CPT 10µM, S2 tox inconclusive
Cc1ccc(C)c(C(=O)COC(=O)c2ccccc2N2C(=O)C3C4CCC(C4)C3C2=O)c1 (stereo not given)	DT40 TDP1 CPT 20.6µM, DT40 TDP1 no CPT 20.6µM, S2 tox inconclusive
O=C(NCC(c1ccc(Cl)cc1)N1CCCCC1)c1ccccc1 (stereo not given)	DT40 TDP1 CPT 13µM, DT40 TDP1 no CPT 15µM
CC(C)Oc1ccc(CNC(=O)CCCn2c(=O)c3cccn3c3cccnc32)cc1	DT40 TDP1 CPT 26µM, TGFb SMAD3 inh inconclusive, DT40 TDP1 no CPT 16µM (no result: ATXN2 expr inh, S2 tox)
CN1CCN(C(=O)c2cnn(-c3ccc(F)cc3F)c2C2CCN(C(=O)OC(C)(C)C)CC2)CC1	none (no result: ATXN2 expr inh, S2 tox)
CCC(CO)Oc1cc(NCc2ccc(Cl)cc2)c2ncn(C(C)C)c2c1 (stereo not given)	ATXN2 expr inh inconclusive, DT40 TDP1 CPT inconclusive, TGFb SMAD3 inh inconclusive, DT40 TDP1 no CPT inconclusive, S2 tox inconclusive
COc1ccc(NC(=O)c2cc(S(=O)(=O)N3CCCC3)cn2C)cc1Cl	S2 tox inconclusive
O=C(Nc1ccc(C(=O)N2CCCCC2)cc1)c1ccccc1	none
Cc1ccc(CN(C)C(=O)c2ccc(S(=O)(=O)N3CCCCCC3)cc2)o1	DT40 TDP1 CPT inconclusive, DT40 TDP1 no CPT inconclusive
CCC(CC)C(=O)N(C)c1c(C)nc2c(OCc3ccccc3C)cccn12	DT40 TDP1 CPT 6.5µM, DT40 TDP1 no CPT 7.3µM
CCC(C(=O)NC1CCC(C)CC1)n1nc(C)c2sc3ccccc3c2c1=O (stereo not given)	DT40 TDP1 CPT 15µM, DT40 TDP1 no CPT 15µM (no result: ATXN2 expr inh, S2 tox)
COc1ccccc1OCC(=O)N/N=C/C=C/c1ccc([N+](=O)[O-])o1	ATXN2 expr inh inconclusive, DT40 TDP1 CPT 6.5µM, TGFb SMAD3 inh 10µM, DT40 TDP1 no CPT 7.3µM, S2 tox inconclusive
CC(C)(CC(=O)O)CC(=O)N1CCN(c2nc3ccc(Cl)cc3s2)CC1	none
CC(C)(C)C(=O)/C=C1\NC(=O)CS1	S2 tox inconclusive
CCc1ccc(N=c2c([N+](=O)[O-])nn(-c3ccc4c(c3)OCCO4)n2O)cc1	none
Cc1ccc(S(=O)(=O)Nc2ccccc2OC(C(=O)OC(C)(C)C)C(=O)OC(C)(C)C)cc1	DT40 TDP1 CPT 15µM, DT40 TDP1 no CPT 16µM (no result: ATXN2 expr inh, HepG2 tox, TGFb SMAD3 inh, S2 tox)
CCOC(=O)C1=CCC(c2ccccc2Cl)N(S(=O)(=O)c2ccc(C)cc2)C1 (stereo not given)	DT40 TDP1 CPT 15µM, DT40 TDP1 no CPT inconclusive
CCCCCCN1C[C@@H](O)[C@H](n2cc(COC(=O)c3ccccc3)nn2)C[C@@H]1c1ccc(C)cc1	DT40 TDP1 CPT 21µM, DT40 TDP1 no CPT 21µM
C[C@@H]1C[C@@H](CC(=O)NCC2Cc3cccc(-c4ccncc4)c3O2)NC(=S)N1 (stereo not given in full)	none (no result: ATXN2 expr inh, HepG2 tox, TGFb SMAD3 inh)
Cc1cccc(-c2noc(CN(C)S(=O)(=O)c3cc(Cl)ccc3Cl)n2)c1	none
COC(=O)CSC1=C(C#N)C(c2ccc(C)o2)CC(=O)N1 (stereo not given)	DT40 TDP1 CPT 15µM, DT40 TDP1 no CPT 2.9µM
CCCCn1c(O)c(N=Nc2ccccc2O)c2ccccc21	DT40 TDP1 CPT 23.1µM, TGFb SMAD3 inh inconclusive, DT40 TDP1 no CPT inconclusive

Assay outcomes deposited in PubChem by National Center for Advancing Translational Sciences (NCATS).
